Measurements as given in PubChem BioAssay (EPA / NIEHS).
Results filed as inconclusive are left out. Calls of active or inactive are those of the source. How the source made its calls, unless noted: active means hit-call score of the fitted dose curve at least 0.9, where 1 is the maximum; inconclusive means response in the unintended direction; inactive means score below 0.9.

Legend:
[1] = TOX21_p53_BLA_p2_viability: Viability Assessment in the Tox21 HCT-116 p53 Agonism Beta-lactamase Assay, Phase 2 (AID 2283591);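 further: compound exposure lasted 16 h at 37 °C; actives lower the ATP signal meaning cytotoxicity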
Outline: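 Cytotoxicity readout: CellTiter-Glo ATP luminescence, 30 min at room temperature, after the beta-lactamase read. Cells were HCT116 exposed 16 h at 37C to compounds pin-transferred at 217-fold dilution from DMSO stocks.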

[2] = biological target: Cellular tumor antigen p53 (Homo sapiens) (UniProt P04637); assay: TOX21_p53_BLA_p2_ratio: Tox21 HCT-116 p53 Agonism Beta-lactamase Assay, Ratio, Phase 2 (AID 2283592)
Outline: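 Ratio endpoint: beta-lactamase cleavage of CCF4-AM, blue (460 nm) over green (530 nm). HCT116 reporter line; 16 h treatment, 37C; substrate 2 h RT.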

[3] = TOX21_p53_BLA_p3_viability: Viability Assessment in the Tox21 HCT-116 p53 Agonism Beta-lactamase Assay, Phase 3 (AID 2283593);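 further: cells exposed to compound for 16 h before reading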
Outline: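 Cellular ATP was quantified by CellTiter-Glo luminescence, read after 30 min at room temperature. Beforehand, HCT116 cells (4000/well) received compound 5 h post-seeding, 217-fold diluted from DMSO, then incubated 16 h at 37C.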

[4] = biological target: Cellular tumor antigen p53 (Homo sapiens) (UniProt P04637); assay: TOX21_p53_BLA_p3_ratio: Tox21 HCT-116 p53 Agonism Beta-lactamase Assay, Ratio, Phase 3 (AID 2283596)
Outline: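 Cells were seeded at 4000/well, rested 5 h at 37C, then dosed with DMSO compound solutions (217-fold dilution) for 16 h. CCF4-AM substrate was loaded for 2 h at room temperature, and the 460/530 nm emission ratio was fitted for gain of signal versus DMSO.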

[5] = TOX21_p53_BLA_p4_viability: Viability Assessment in the Tox21 HCT-116 p53 Agonism Beta-lactamase Assay, Phase 4 (AID 2283597);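 further: hits lower the luminescence signal meaning cytotoxicity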
Outline: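 Cytotoxicity was inferred from loss of CellTiter-Glo luminescence. HCT116 cells had been dosed with compounds after 5 h plating, incubated 16 h at 37C and 5% CO2, and exposed to the CCF4-AM substrate for 2 h.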

[6] = biological target: Cellular tumor antigen p53 (Homo sapiens) (UniProt P04637); assay: TOX21_p53_BLA_p5_ratio: Tox21 HCT-116 p53 Agonism Beta-lactamase Assay, Ratio, Phase 5 (AID 2283599)
Outline: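 Beta-lactamase reporter ratio (blue 460 nm over green 530 nm, 405 nm excitation) after 2 h CCF4-AM loading, in HCT-116 cells exposed 16 h at 37 C to compounds pinned at 217-fold dilution. Increases relative to DMSO baseline scored.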

[7] = TOX21_p53_BLA_p5_viability: Viability Assessment in the Tox21 HCT-116 p53 Agonism Beta-lactamase Assay, Phase 5 (AID 2283600)
Outline: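 Luciferase-coupled ATP quantitation of cells treated for 16 h (37C, 5% CO2) with test chemicals delivered in DMSO via a 217-fold dilution; 4000 cells/well; reagent incubated 30 min at room temperature before luminescence reading.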

[8] = biological target: Cellular tumor antigen p53 (Homo sapiens) (UniProt P04637); assay: TOX21_p53_BLA_p4_ratio: Tox21 HCT-116 p53 Agonism Beta-lactamase Assay, Ratio, Phase 4 (AID 2283601)
Outline: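 Signal is the blue/green (460nm/530nm) ratio of cleaved versus uncleaved CCF4-AM substrate, read after 2 h substrate loading. Cells were HCT116 carrying the p53-responsive beta-lactamase reporter, dosed 16 h at 37C, 5% CO2; CellTiter-Glo measured in parallel.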

[9] = CCTE_Shafer_MEA_dev_firing_rate_mean: CCTE's Neural Network Formation Assay for Mean Firing Rate, Shafer Lab (AID 2284031; active means hit-call score of the fitted dose curve at least 0.9, where 1 is the maximum; inactive means score below 0.9;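 further: curve fitted for loss of firing so AC50 reflects decreased mean firing rate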)
Outline: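 Spike frequency (spikes/recording length, averaged over active electrodes) was recorded on days 5, 7, 9 and 12 and collapsed to AUC; rat cortical cultures received compound continuously over 12 days of network development.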

[10] = CCTE_Shafer_MEA_dev_active_electrodes_number: CCTE's Neural Network Formation Assay for Number of Active Electrodes, Shafer Lab (AID 2284040);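 further: potency for loss of active electrodes versus DMSO so lower counts are hits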
Outline: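 Counts electrodes per well firing at least 5 spikes/min, recorded on days 5, 7, 9 and 12 in rat cortical cultures dosed continuously from plating (treatment refreshed DIV 5, 9). Value is the area under the curve over recordings, fitted downward relative to DMSO.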

[11] = CCTE_Shafer_MEA_dev_burst_rate: CCTE's Neural Network Formation Assay for Burst Rate, Shafer Lab (AID 2284042; active means hit-call score of the fitted dose curve at least 0.9, where 1 is the maximum; inactive means score below 0.9;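 further: potency for loss of burst rate below DMSO control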)
Outline: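 Cells plated, treated day 0; recorded DIV 5, 7, 9, 12; fed and re-treated DIV 5, 9. Endpoint: bursts per recording time, active-electrode well mean, trapezoidal AUC, fitted in decreasing direction against DMSO baseline.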

[12] = CCTE_Shafer_MEA_dev_bursting_electrodes_number: CCTE's Neural Network Formation Assay for Number of Bursting Electrodes, Shafer Lab (AID 2284043);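 further: potency is for loss of bursting electrodes relative to DMSO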
Outline: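 Number of electrodes reaching ≥1 burst every 2 min was recorded at DIV 5, 7, 9 and 12 and collapsed as trapezoidal area under the curve. Cultures were rat cortical neurons on MEA plates, dosed continuously from plating with medium and treatment refreshed on DIV 5 and 9.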

[13] = CCTE_Shafer_MEA_dev_burst_duration_mean: CCTE's Neural Network Formation Assay for Mean Burst Duration, Shafer Lab (AID 2284045; active means hit-call score of the fitted dose curve at least 0.9, where 1 is the maximum; inactive means score below 0.9;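 further: curve fitted for loss meaning shorter burst duration than DMSO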)
Outline: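 Mean single-electrode burst duration (first to last spike), averaged over bursting electrodes per well, then integrated as area-under-curve across recordings at days 5, 7, 9 and 12. Rat cortical cultures on MEAs, compound present from plating, refreshed at feeds.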

[14] = CCTE_Shafer_MEA_dev_inter_network_spike_interval_mean: CCTE's Neural Network Formation Assay for Mean Inter-network Spike Interval, Shafer Lab (AID 2284047; active means hit-call score of the fitted dose curve at least 0.9, where 1 is the maximum; inactive means score below 0.9;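 further: potency for a decrease in mean inter-network spike interval below DMSO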)
Outline: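 Rat cortical cultures, 1.5 x 10^5 cells/well on 48-well MEA plates; continuous exposure days 0–12, medium and compound refreshed DIV 5, 9. Mean time between consecutive network-spike peaks; AUC across DIV 5/7/9/12; DMSO baseline, negative fitting direction.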

[15] = CCTE_Shafer_MEA_dev_network_spike_number: CCTE's Neural Network Formation Assay for Number of Network Spikes, Shafer Lab (AID 2284048; active means hit-call score of the fitted dose curve at least 0.9, where 1 is the maximum; inactive means score below 0.9;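 further: synchronized bursts across electrodes counted on days 5 7 9 12 and integrated as AUC; fit as a loss of signal meaning fewer network spikes than DMSO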)
Outline: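 Number of network spikes (coordinated firing across electrodes) recorded on days 5, 7, 9 and 12 and summarised as area under the curve. Rat cortical cultures on MEA, continuous compound exposure with full medium/treatment exchange at DIV 5 and 9.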

[16] = CCTE_Shafer_MEA_dev_network_spike_peak: CCTE's Neural Network Formation Assay for Mean Number of Electrodes in Network Spike, Shafer Lab (AID 2284049; active means hit-call score of the fitted dose curve at least 0.9, where 1 is the maximum; inactive means score below 0.9;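 further: fitted for loss of signal meaning fewer electrodes in network spikes than DMSO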)
Outline: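 Rat cortical primary culture, 1.5 x 10^5 cells/well, 48-well MEA (16 electrodes/well). Dosing day 0 through DIV 12, full media/compound exchange DIV 5, 9. AxIS adaptive spike detection; AUC over days 5/7/9/12; loss-of-signal vs DMSO.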

[17] = CCTE_Shafer_MEA_dev_spike_duration_mean: CCTE's Neural Network Formation Assay for Mean Spike Duration, Shafer Lab (AID 2284051; active means hit-call score of the fitted dose curve at least 0.9, where 1 is the maximum; inactive means score below 0.9;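 further: mean network spike duration pooled as area under curve over DIV 5 to 12 recordings; potency for a decrease in mean network spike duration versus DMSO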)
Outline: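 Readout is the average length of network spikes, clustered firing across electrodes, summed over DIV 5, 7, 9 and 12 as area under the curve. Neurons from rat cortex developed networks on MEA plates under continuous 12-day exposure.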

[18] = CCTE_Shafer_MEA_dev_network_spike_duration_std: CCTE's Neural Network Formation Assay for Standard Deviation of Network Spike Duration, Shafer Lab (AID 2284052; active means hit-call score of the fitted dose curve at least 0.9, where 1 is the maximum; inactive means score below 0.9;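 further: hits are decreases in network spike duration SD versus DMSO vehicle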)
Outline: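 Read-out is the trapezoidal area-under-the-curve across recordings made on days 5, 7, 9 and 12, fitted in the negative direction against DMSO baseline. Neurons were primary rat cortical cells treated from day 0, with treatment renewed at each feed.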

[19] = CCTE_Shafer_MEA_dev_per_network_spike_spike_number_mean: CCTE's Neural Network Formation Assay for Mean Number of Spikes in a Network Spike, Shafer Lab (AID 2284053; active means hit-call score of the fitted dose curve at least 0.9, where 1 is the maximum; inactive means score below 0.9;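 further: fitted as decrease in spikes per network spike relative to DMSO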)
Outline: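 Continuous twelve-day exposure of developing rat cortical networks grown over 16 microelectrodes per well; spontaneous firing is captured at four time points, and the per-network-spike spike number is integrated over development by trapezoidal AUC.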

[20] = CCTE_Shafer_MEA_dev_per_network_spike_spike_percent: CCTE's Neural Network Formation Assay for Percent of Spikes in a Network Spike, Shafer Lab (AID 2284054; active means hit-call score of the fitted dose curve at least 0.9, where 1 is the maximum; inactive means score below 0.9)
Outline: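 Metric: fraction of spikes falling in a 0.05 s window at network-spike peaks. Recordings were made on days 5, 7, 9 and 12 and collapsed by trapezoidal AUC. Cultures were rat cortical neurons on MEA plates, dosed continuously from plating, re-dosed at media changes.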

Chain of Cellular tumor antigen p53 (Homo sapiens) (P04637 whole entry, looked up): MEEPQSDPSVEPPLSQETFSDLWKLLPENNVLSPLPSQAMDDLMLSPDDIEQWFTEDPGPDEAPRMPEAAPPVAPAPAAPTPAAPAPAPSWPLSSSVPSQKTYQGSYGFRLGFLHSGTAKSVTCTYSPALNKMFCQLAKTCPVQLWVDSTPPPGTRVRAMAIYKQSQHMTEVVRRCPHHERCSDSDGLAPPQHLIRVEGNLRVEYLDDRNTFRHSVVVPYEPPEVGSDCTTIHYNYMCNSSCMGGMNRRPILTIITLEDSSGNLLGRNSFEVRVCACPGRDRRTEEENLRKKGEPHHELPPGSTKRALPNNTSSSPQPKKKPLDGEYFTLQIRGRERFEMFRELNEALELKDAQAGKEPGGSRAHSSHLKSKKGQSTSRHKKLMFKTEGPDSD

Compound: CCC[CH2][Sn]([CH2]CCC)([CH2]CCC)[O][Sn]([CH2]CCC)([CH2]CCC)[CH2]CCC
- AC50 [1]: 708 nM (active)
- outcome [2]: inactive
- AC50 [3]: 236 nM (active)
- AC50 [4]: 348 nM (active)
- AC50 [5]: 668 nM (active)
- AC50 [6]: 2030 nM (active)
- AC50 [7]: 1370 nM (active)
- AC50 [8]: 2220 nM (active)
- AC50 [9]: 24.5 nM (active)
- AC50 [10]: 42.9 nM (active)
- AC50 [11]: 29.1 nM (active)
- AC50 [12]: 37.8 nM (active)
- AC50 [13]: 34 nM (active)
- AC50 [14]: 31.5 nM (active)
- AC50 [15]: 56.4 nM (active)
- AC50 [16]: 45.7 nM (active)
- AC50 [17]: 30.8 nM (active)
- AC50 [18]: 31.2 nM (active)
- AC50 [19]: 29 nM (active)
- AC50 [20]: 77 nM (active)
